This note sets out measurements from PubChem BioAssay (NCI).

Values joined by “and” are separate entries in the source; they are usually repeats but may differ in a detail not shown here. Equal entries are not always repeated. The panel holds about 83,000 compounds, 20% with a hit somewhere; the sample as a whole holds those more often.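 Single-dose data. Exposure time 48 hours. Values below 10 considered active.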 Values without a mark were called inactive. Active and inactive are the calls of the source.

What all share (test): NCI-60 one-dose screen, 48 h (100 = growth as untreated, 0 = no growth, -100 = all killed)
Holding throughout (conditions): 10 µM unless noted

For assay [1], the system named is SK-MEL-2 melanoma.
Assay [2] deals with SN12C renal.
The test system of assay [3] is UO-31 renal.
For assay [4], the system named is TK-10 renal.
Assay [5] deals with ACHN renal.
In assay [6] the test system is CAKI-1 renal.
The test system of assay [7] is A498 renal.
In assay [8] the test system is HL-60(TB) leukemia.
Assay [9] concerns CCRF-CEM leukemia.
In assay [10] the test system is EKVX NSCLC.

Regarding `COc1ccc2c(c1)C1(C)CCN(C)CC(C1)C2O` (centres undefined), the growth in assay [1] is 105%; in assay [2], 99.3%; in [3], 86.9%; in assay [4], 95%; in assay [5], 104%; in [6], 119%. Also, the values for the growth in assay [7], in assay [8] and in assay [9] were 99.5%, 89.1% and 94.3%, respectively.
Take `[N-]=[N+]=CC(=O)CCC(=O)C=[N+]=[N-]`: the growth in [1] is 113%; in assay [10], 105%; in [3], 71.3%; in assay [5] it was 95%; in assay [6] it was 97.4%; in [7], 110%. Further, the growth in [8] was 76.4%.
In the case of `N#CC(C#N)=Cc1cccc(F)c1`, the growth is 112% in [1]; 101% in [2]; 95.9% in [3]; 104% in assay [4]; 106% in assay [5]; 99.6% in assay [6]. Moreover, the growth is 102% in [7], 97.2% in [8] and 101% in assay [9].
As to `CCC(=O)C(CC(C)N1CCCCCC1)(c1ccccc1)c1ccccc1` (centres undefined), the growth is 103% in assay [1]; 90.8% in assay [10]; 67.3% in [3]; 84% in [4]; 97.6% in assay [5]; 79% in assay [6]. Moreover, the growth in assay [7] was 84.5%; in assay [8] it was 95.5%; in assay [9] it was 96.1%.
`CCN1C(=O)CC(=O)N(CC)C1=S`: the growth is 97% in assay [1]; 108% in assay [10]; 91.7% in [3]; 105% in assay [4]; 101% in assay [5]; 76.8% in assay [6]. The growth in assay [7] was 94.6%; in assay [8], 68.7%; in [9], 94.8%.
As for `CCOP(=O)(OCC)C(=O)N(CC)CC`, the growth is 103% in assay [1]; 103% in [2]; 104% in assay [3]; 105% in [5]; 103% in [6]; 95.4% in assay [7]. In addition, the growth in assay [8] is 91.8%; in assay [9] it was 89.1%.
Turning to `O=NN1CCCCC1`, the growth in assay [1] was 105%; in assay [2] it was 98.7%; in assay [3], 98.8%; in [4], 110%; in assay [5], 101%; in assay [6] it was 107%. Further, the growth is 88.1% in [7], 110% in assay [8] and 104% in assay [9].
For the molecule `CCC1CCC(=O)O1` (centres undefined), the growth was 94.8% and 114% in [1]; 108% and 109% in [2]; 85.5% and 95% in assay [3]; 105% and 109% in assay [4]; 105% and 109% in assay [5]; 104% in assay [6]. Also, the growth in assay [7] is 96.5% and 98.6%; in assay [8], 78% and 109%; in assay [9], 116%.
As to `O=C(O)c1cc([N+](=O)[O-])cc([N+](=O)[O-])c1`, the growth in assay [1] is 87.1%; in assay [2] it was 97.5%; in assay [3], 92%; in assay [4] it was 96.9%; in assay [5], 105%; in assay [6] it was 93.8%. Moreover, the growth in [7] is 92.6%; in [9], 80.6%.
For `O=[N+]([O-])c1cc(Cl)c(Cl)cc1Cl`, the growth in assay [1] is 143% and 119%; in assay [2], 94.6% and 108%; in [3], 104% and 95.4%; in assay [5], 104% and 109%; in [6], 100% and 107%; in [7] it was 104%. Besides, the growth in assay [8] was 114%; in assay [9], 105% and 106%.
As to `C[C@]12CCC(=O)C[C@@H]1CC[C@@H]1[C@@H]2CC[C@]2(C)[C@@H](OC(=O)N(CCCl)N=O)CC[C@@H]12`, the growth in [1] was 17.7%; in assay [2] it was 24%; in assay [3] it was 25.4%; in assay [4], 32.9%; in assay [5], 9.18% (active); in [6] it was 5.32% (active). The growth in assay [7] is 43.5%; in [8] it was -10.5% (active); in assay [9], 14.7%.
As to `C#Cc1cccc(Nc2nc(Cl)nc3cc(NC(=O)CF)ccc23)c1`, the growth is 66% in assay [1]; 91.9% in [2]; 74% in assay [3]; 85.7% in [4]; 92.5% in assay [5]; 55.8% in assay [6]. For the same molecule, the values for the growth in assay [7], in assay [8] and in [9] were 87.4%, 90.3% and 93.4%, respectively.
As to `CCC1(NC(=O)c2cc(F)c(F)c(F)c2F)C(=O)NC(=O)N(C(C)C)C1=O` (centres undefined), the growth in assay [1] was 68.4%; in assay [2] it was 81.7%; in [3] it was 68.2%; in assay [4], 123%; in [6], 93.6%; in [7] it was 98.2%. Moreover, the results for the growth in [8] and in assay [9] were -22.6% (active) and 87.3%, respectively.
On to `CNC(=O)CCl`, for which the growth in [1] was 101%; in [2], 96.9%; in [3], 96.5%; in [4], 99.9%; in assay [5] it was 114%; in assay [6] it was 94.9%. The growth is 92.1% in assay [7], 119% in assay [8] and 94% in assay [9].
Regarding `COc1cc(-c2ccc(N)c(OC)c2)ccc1N`, the growth in [1] is 118%; in assay [2] it was 104%; in assay [3], 93.6%; in assay [4], 107%; in [5] it was 100%; in [6], 92.5%. Moreover, the figures for the growth in [7], in assay [8] and in assay [9] were 118%, 118% and 113%, respectively.
